Assay results from PubChem BioAssay (Tox21).
Values joined by “and” are separate entries in the source; they are usually repeats but may differ in a detail not shown here. Equal entries are not always repeated. Inconclusive results are not listed. More than one record can exist for a structure, and the calls need not agree. Active and inactive are the calls of the source. Unless noted, calls follow the shape of the full dose curve.

Tests used:
[1] = Nuclear factor erythroid 2-related factor 2/antioxidant responsive element (Nrf2/ARE) small molecule agonists: qHTS cell viability counter screen in human keratinocytes (AID 1919968; active = well fitted curve in the direction sought with a large enough effect in the repeat runs; an effect the other way counts as inactive or inconclusive; also: nearly all actives have a fitted effect of over 55% in size)
In short: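 Seed 1,500 KeratinoSens cells per well, then incubate 5 h at 37 C/5% CO2. Add compounds in DMSO and incubate 23 h. Add CellTiter-Fluor, wait 1 h and read fluorescence.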

[2] = Nuclear factor erythroid 2-related factor 2/antioxidant responsive element (Nrf2/ARE) small molecule agonists: luciferase reporter gene qHTS assay in human keratinocytes (AID 1919969); also: nearly all actives have a fitted effect of over 35% in size; also: potency is read from the fitted curve at half-maximal effect
[3] = biological target: Gonadotropin-releasing hormone receptor (Homo sapiens) (UniProt P30968); assay: Human gonadotropin-releasing hormone receptor (GnRHR) small molecule agonists, calcium flux assay in GnRHR-HEK293 cells (AID 1920063); also: nearly all actives have a fitted effect of over 35% in size
Chain of Gonadotropin-releasing hormone receptor (Homo sapiens) (P30968 whole entry, looked up): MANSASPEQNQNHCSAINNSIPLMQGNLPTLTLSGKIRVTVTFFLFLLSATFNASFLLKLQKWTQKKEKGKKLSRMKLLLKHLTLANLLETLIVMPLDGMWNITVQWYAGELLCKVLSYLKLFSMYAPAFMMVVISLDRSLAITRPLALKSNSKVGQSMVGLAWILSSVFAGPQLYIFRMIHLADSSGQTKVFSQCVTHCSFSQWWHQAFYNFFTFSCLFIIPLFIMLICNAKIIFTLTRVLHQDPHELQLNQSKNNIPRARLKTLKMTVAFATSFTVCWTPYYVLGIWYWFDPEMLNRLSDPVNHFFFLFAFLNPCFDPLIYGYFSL
In short: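 Cells: HEK293 stably expressing human GnRHR. Steps: overnight (18 h) culture, 1 h calcium dye loading at 37 C, compound addition, kinetic fluorescence read at 480/540 nm. Each compound tested at 15 concentrations in triplicate.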

[4] = biological target: KiSS-1 receptor (Homo sapiens) (UniProt Q969F8); assay: Human kisspeptin (KISS1R) small molecule agonists, calcium flux assay in KISS1R-HEK293 cells (AID 1920064; active = well fitted curve in the direction sought with a large enough effect in the repeat runs; an effect the other way counts as inactive or inconclusive)
Chain of KiSS-1 receptor (Homo sapiens) (Q969F8 whole entry, looked up): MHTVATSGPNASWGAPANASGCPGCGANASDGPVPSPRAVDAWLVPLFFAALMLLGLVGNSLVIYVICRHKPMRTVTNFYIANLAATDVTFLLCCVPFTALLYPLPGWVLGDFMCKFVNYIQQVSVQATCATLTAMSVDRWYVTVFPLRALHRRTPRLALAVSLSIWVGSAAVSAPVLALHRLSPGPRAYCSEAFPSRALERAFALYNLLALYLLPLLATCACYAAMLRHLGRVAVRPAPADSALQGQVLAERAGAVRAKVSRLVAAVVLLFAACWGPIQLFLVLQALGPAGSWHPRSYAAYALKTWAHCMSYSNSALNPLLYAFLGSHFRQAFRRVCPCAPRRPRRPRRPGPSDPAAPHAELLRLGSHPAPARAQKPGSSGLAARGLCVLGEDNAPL
In short: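 Cells plated and incubated 18 h; dye added, 1 h at 37 C; compounds in DMSO pinned in; signal read at 480/540 nm every second for 3 min. Each compound tested at 15 concentrations in triplicate.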

[5] = G protein-coupled receptor (GPCR) small molecule agonists, calcium flux assay: HEK293 wild type cell line counter screen (AID 1920065)
In short: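 Counter-screen of the Tox21 10K library for non-specific calcium release: dye-loaded cells received compounds in DMSO and were monitored by kinetic fluorescence (480/540 nm, 3 min). Fifteen concentrations, run in triplicate.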

[6] = p53 small molecule agonists, cell-based qHTS assay with human liver microsomes (AID 1963577)
In short: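 p53RE-bla reporter cells were pre-incubated 5 h at 37 C, then treated with compounds plus human liver microsomes (0.5 mg/mL final) and NADPH (0.5 mg/mL final) for 16 h at 37 C. Beta-lactamase activity was read by LiveBLAzer fluorescence after 2 h at room temperature.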

[7] = p53 small molecule agonists, cell-based qHTS assay with rat liver microsomes (AID 1963578)
In short: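 p53RE-bla cells were exposed to compounds together with rat liver microsomes (0.5 mg/mL final) and NADPH (0.5 mg/mL final) for 16 h at 37 C, then read by LiveBLAzer beta-lactamase fluorescence after 2 h at room temperature.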

[8] = p53 small molecule agonists, cell-based qHTS assay with human liver microsomes: qHTS cell viability counter screen (AID 1963579); also: nearly all actives have a fitted effect of over 45% in size
In short: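 p53RE-bla cells (4,000/well) were pre-incubated 5 h at 37 C, then given compounds in DMSO plus human liver microsomes (0.5 mg/mL final) and NADPH (0.5 mg/mL final) for 16 h at 37 C. Viability was read by CellTiter-Glo luminescence.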

[9] = p53 small molecule agonists, cell-based qHTS assay with rat liver microsomes: qHTS cell viability counter screen (AID 1963580); also: nearly all actives have a fitted effect of over 45% in size
In short: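 Viability is assessed in parallel with the p53 reporter read: HCT-116 p53RE-bla cells receive compounds plus rat microsomes and NADPH (0.5 mg/mL final apiece), incubate 16 h at 37 C, and then CellTiter-Glo luminescence is recorded.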

[10] = p53 small molecule agonists, cell-based qHTS assay: qHTS cell viability counter screen (AID 1963581); also: nearly all actives have a fitted effect of over 45% in size
In short: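 Cells: HCT-116 with p53 response element-driven beta-lactamase. Treatment: 16 h, 37 C, compounds in DMSO. Read: CellTiter-Glo luminescence after 30 min RT.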

[11] = p53 small molecule agonists, cell-based qHTS assay (AID 1963582; active = well fitted activation curve with a large enough effect in the signal ratio in the repeat runs, not every such curve was filed as active; the % refers to the signal ratio)
In short: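 Quantitative HTS in p53RE-bla cells: after a 5 h settling period, compounds delivered in DMSO were left on cells for 16 h at 37 C, and reporter induction was measured as fluorescence following 2 h substrate loading.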

[12] = biological target: 5-hydroxytryptamine receptor 2A (Homo sapiens) (UniProt P28223); assay: 5-hydroxytryptamine receptor 2A (HTR2A) small molecule antagonists, cell-based qHTS assay (AID 1963586); also: nearly all actives have a fitted effect of over 45% in size
Chain of 5-hydroxytryptamine receptor 2A (Homo sapiens) (P28223 whole entry, looked up): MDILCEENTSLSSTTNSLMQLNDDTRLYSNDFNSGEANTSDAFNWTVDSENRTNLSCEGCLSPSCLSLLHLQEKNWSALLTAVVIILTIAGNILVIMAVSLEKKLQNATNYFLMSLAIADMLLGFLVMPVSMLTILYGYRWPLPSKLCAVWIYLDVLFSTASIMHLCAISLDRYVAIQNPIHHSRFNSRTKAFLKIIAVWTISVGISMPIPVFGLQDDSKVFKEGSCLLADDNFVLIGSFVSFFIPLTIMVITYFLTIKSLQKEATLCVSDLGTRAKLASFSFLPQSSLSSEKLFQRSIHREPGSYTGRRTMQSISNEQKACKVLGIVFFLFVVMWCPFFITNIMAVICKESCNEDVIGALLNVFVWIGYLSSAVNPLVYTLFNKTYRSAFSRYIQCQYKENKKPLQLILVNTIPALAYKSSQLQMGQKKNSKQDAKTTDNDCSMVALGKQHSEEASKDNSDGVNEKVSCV
In short: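 Antagonist-mode intracellular calcium assay: DOI (4 nM) added after 5 min compound pre-incubation at room temperature to dye-loaded HTR2A-CHO cells. Fluorescence followed for 3 min, sampled every second.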

[13] = biological target: 5-hydroxytryptamine receptor 2A (Homo sapiens) (UniProt P28223); assay: 5-hydroxytryptamine receptor 2A (HTR2A) small molecule agonists, cell-based qHTS assay (AID 1963587); also: nearly all actives have a fitted effect of over 30% in size; also: potency is read from the fitted curve at half-maximal effect
In short: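 CHO cells stably expressing human HTR2A, plated 18 h, loaded with calcium dye 1 h at 37 C. Agonist mode: compounds added and intracellular calcium fluorescence recorded kinetically for 2 min at 1 sec intervals.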

[14] = biological target: Muscarinic acetylcholine receptor M1 (Homo sapiens) (UniProt P11229); assay: Cholinergic receptor muscarinic 1 (CHRM1) small molecule antagonists, cell-based qHTS assay (AID 1963588); also: nearly all actives have a fitted effect of over 40% in size; also: potency is read from the fitted curve at half-maximal effect
Chain of Muscarinic acetylcholine receptor M1 (Homo sapiens) (P11229 whole entry, looked up): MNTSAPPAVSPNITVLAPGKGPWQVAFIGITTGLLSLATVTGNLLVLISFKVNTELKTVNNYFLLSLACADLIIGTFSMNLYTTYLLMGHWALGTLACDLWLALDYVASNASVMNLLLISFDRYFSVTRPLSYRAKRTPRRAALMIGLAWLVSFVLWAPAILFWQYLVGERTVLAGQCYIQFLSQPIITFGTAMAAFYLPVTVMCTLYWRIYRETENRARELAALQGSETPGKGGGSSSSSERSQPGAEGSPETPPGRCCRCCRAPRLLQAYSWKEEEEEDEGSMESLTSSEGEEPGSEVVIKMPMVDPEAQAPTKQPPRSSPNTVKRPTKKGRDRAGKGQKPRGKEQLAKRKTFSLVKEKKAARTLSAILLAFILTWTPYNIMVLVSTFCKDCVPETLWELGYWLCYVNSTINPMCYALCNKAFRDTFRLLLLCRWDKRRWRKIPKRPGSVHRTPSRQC
In short: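 CHRM1-CHO calcium-flux assay, antagonist mode. Cells were seeded 18 h, dye-loaded 1 h at 37 C and given compound for 5 min at RT, then acetylcholine was added at 50nM. FDSS fluorescence was read 3 min; 15 concentrations, three runs.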

[15] = biological target: Muscarinic acetylcholine receptor M1 (Homo sapiens) (UniProt P11229); assay: Cholinergic receptor muscarinic 1 (CHRM1) small molecule agonists, cell-based qHTS assay (AID 1963589); also: nearly all actives have a fitted effect of over 35% in size
In short: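 Agonist-mode qHTS in CHO cells stably carrying human muscarinic M1. Intracellular calcium is tracked by fluorescence every second after compound transfer; each compound runs at 15 concentrations in three independent runs.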

[16] = cAMP Responsive Elements (CRE) small molecule agonists, cell-based qHTS assay (AID 1963590)
In short: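 Agonist mode qHTS in CRE-bla HEK 293T cells: compounds dosed from DMSO for 3 h at 37 C/5% CO2, followed by LiveBLAzer B/G FRET substrate for 2 h at room temperature.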

[17] = cAMP Responsive Elements (CRE) small molecule antagonists, cell-based qHTS assay (AID 1963591; active = well fitted inhibition curve with a large enough effect in the signal ratio in the repeat runs, not every such curve was filed as active; the % refers to the signal ratio)
In short: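 Antagonist mode: test compounds are co-incubated with the adenylyl cyclase activator NKH477 (0.25 uM final) on CRE-bla HEK293T cells for 3 h at 37 °C, followed by LiveBLAzer substrate loading.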

[18] = biological target: Beta-2 adrenergic receptor (Homo sapiens) (UniProt P07550); assay: Adrenergic beta2 receptor (ADRB2) small molecule antagonists, cell-based qHTS assay (AID 1963592); also: series mostly up to about 92 µM; nearly all actives have a fitted effect of over 50% in size
Chain of Beta-2 adrenergic receptor (Homo sapiens) (P07550 whole entry, looked up): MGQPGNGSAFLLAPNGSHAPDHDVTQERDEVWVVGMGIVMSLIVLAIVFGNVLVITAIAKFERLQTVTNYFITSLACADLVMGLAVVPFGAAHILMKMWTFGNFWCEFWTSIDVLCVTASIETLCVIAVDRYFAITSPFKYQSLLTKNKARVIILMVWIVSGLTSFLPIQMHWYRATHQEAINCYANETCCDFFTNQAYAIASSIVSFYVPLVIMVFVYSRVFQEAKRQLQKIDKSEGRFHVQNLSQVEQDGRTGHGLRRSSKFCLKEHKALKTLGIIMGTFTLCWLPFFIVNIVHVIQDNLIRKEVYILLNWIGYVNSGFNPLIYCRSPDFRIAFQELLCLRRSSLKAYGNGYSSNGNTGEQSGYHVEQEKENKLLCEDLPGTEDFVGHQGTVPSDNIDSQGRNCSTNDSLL
In short: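 Cells (CHO, stable ADRB2 overexpression) incubated 18-20hr at 37C; compounds added from DMSO; agonist mix (1nM isoproterenol, 100uM IBMX, 25uM Ro-20-1724) added; 0.5hr RT; d2-cAMP and anti-cAMP-cryptate added; 1hr RT; 665/615 nm read.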

[19] = biological target: D(2) dopamine receptor (Homo sapiens) (UniProt P14416); assay: Dopamine D2 receptor (DRD2) small molecule agonists, cell-based qHTS assay (AID 1963594); also: nearly all actives have a fitted effect of over 35% in size
Chain of D(2) dopamine receptor (Homo sapiens) (P14416 whole entry, looked up): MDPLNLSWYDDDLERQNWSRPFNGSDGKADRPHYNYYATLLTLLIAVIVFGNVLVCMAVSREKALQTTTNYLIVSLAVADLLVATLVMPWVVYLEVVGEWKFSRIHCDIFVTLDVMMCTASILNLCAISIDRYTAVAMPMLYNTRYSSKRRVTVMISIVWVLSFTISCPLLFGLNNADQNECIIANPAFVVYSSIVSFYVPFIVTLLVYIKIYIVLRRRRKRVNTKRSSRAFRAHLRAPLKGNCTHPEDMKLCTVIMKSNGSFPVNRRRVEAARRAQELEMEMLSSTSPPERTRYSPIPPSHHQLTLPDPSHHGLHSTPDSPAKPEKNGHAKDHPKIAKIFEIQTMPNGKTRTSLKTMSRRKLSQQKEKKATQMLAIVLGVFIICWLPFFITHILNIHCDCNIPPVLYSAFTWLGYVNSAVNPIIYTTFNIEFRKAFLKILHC
In short: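 HEK293 cells stably expressing human DRD2, pre-treated with PDE inhibitor Ro20-1724 (0.1 mM final) and compound 10 min at room temperature, then stimulated with NKH477 (200nM […]) for 30 min. cAMP read by HTRF (665/620 nm).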

[20] = biological target: D(2) dopamine receptor (Homo sapiens) (UniProt P14416); assay: Dopamine D2 receptor (DRD2) small molecule antagonists, cell-based qHTS assay (AID 1963595; active = well fitted inhibition curve with a large enough effect in the signal ratio in the repeat runs, with a control signal flat; the % refers to the signal ratio)
In short: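 DRD2-HEK293; 0.1 mM Ro20-1724; cpd 10 min RT; NKH477 200 nM + quinpirole 12 nM, 30 min RT; HTRF cAMP (cAMP-d2/anti-cAMP cryptate), 665/620 nm ratio after 1 h.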

Measured: Potency

CN(C)CCc1ccc(O)cc1
inactive: [1] | [2] | [3] | [4] | [5] | [6] | [7] | [8] | [9] | [10] | [11] | [12] | [13] | [14] | [15] | [16] | [17] | [18] | [19] | [20]

c1ccc(-c2ccccc2)cc1
inactive: [1] | [2] | [3] | [4] | [5] | [6] | [7] | [8] | [9] | [10] | [11] | [12] | [13] | [14] | [15] | [16] | [17] | [18] | [19] | [20]

CCC(=O)OC1(c2ccccc2)CCN(C)CC1
inactive: [1] | [2] | [3] | [4] | [5] | [6] | [7] | [8] | [9] | [10] | [11] | [12] | [13] | [14] | [15] | [16] | [17] | [18] | [19]

Clc1ccc(C(Cl)(Cl)Cl)c(Cl)c1
inactive: [1] | [2] | [3] | [4] | [5] | [6] | [7] | [8] | [9] | [10] | [11] | [12] | [13] | [14] | [15] | [16] | [17] | [18] | [19] | [20]

Nc1ccc(N=Nc2ccc(-c3ccc(N=Nc4c(S(=O)(=O)O)cc5cc(S(=O)(=O)O)c(N=Nc6ccccc6)c(O)c5c4N)cc3)cc2)c(N)c1
active: [13] 31.6 µM
inactive: [1] | [2] | [3] | [4] | [5] | [6] | [7] | [8] | [9] | [10] | [11] | [12] | [14] | [15] | [16] | [17]

[P]#[In]
inactive: [1] | [2] | [3] | [4] | [5] | [6] | [7] | [8] | [9] | [10] | [11] | [12] | [13] | [14] | [15] | [16] | [17] | [18] | [19] | [20]

O=[N+]([O-])c1ccccc1O
inactive: [1] | [2] | [3] | [4] | [5] | [6] | [7] | [8] | [9] | [10] | [11] | [12] | [13] | [14] | [15] | [16] | [17] | [18] | [19] | [20]

CCCCC(CC)COC(=O)c1c(Br)c(Br)c(Br)c(Br)c1C(=O)OCC(CC)CCCC (stereo unspecified)
inactive: [1] | [2] | [3] | [4] | [5] | [6] | [7] | [8] | [9] | [10] | [11] | [12] | [13] | [14] | [15] | [16] | [17] | [18]

c1ccc(-c2cccc(-c3ccccc3)c2)cc1
active: [2] 21.9 µM and 27.3 µM
inactive: [1] | [3] | [4] | [5] | [6] | [7] | [8] | [9] | [10] | [11] | [12] | [13] | [14] | [15] | [16] | [17] | [18] | [19]

CCOP(=S)(OCC)SCSc1cc(Cl)ccc1Cl
inactive: [1] | [2] | [3] | [4] | [5] | [6] | [7] | [8] | [9] | [10] | [11] | [12] | [13] | [14] | [15] | [16] | [17] | [18] | [19]

CCCC(C)(COC(N)=O)COC(N)=O
inactive: [1] | [2] | [3] | [4] | [5] | [6] | [7] | [8] | [9] | [10] | [11] | [12] | [13] | [15] | [16] | [17] | [18] | [19] | [20]
active: [14] 19.9 nM

CN(C)C(=O)Nc1ccc(Cl)cc1
inactive: [1] | [2] | [3] | [4] | [5] | [6] | [7] | [8] | [9] | [10] | [11] | [12] | [13] | [14] | [15] | [16] | [17] | [18] | [19] | [20]

CC(=O)C(C)(C)C
inactive: [1] | [2] | [3] | [4] | [5] | [6] | [7] | [8] | [9] | [10] | [11] | [12] | [13] | [14] | [15] | [16] | [17] | [18] | [19] | [20]

O=NN1CCCCCCC1
inactive: [1] | [2] | [3] | [4] | [5] | [6] | [7] | [8] | [9] | [10] | [11] | [12] | [13] | [14] | [15] | [16] | [17] | [18] | [20]

CNC
3.34 µM (active) and inactive: [14]
inactive: [1] | [2] | [3] | [4] | [5] | [6] | [7] | [8] | [9] | [10] | [11] | [12] | [13] | [15] | [16] | [17] | [18] | [19] | [20]
